Reference: ChEMBL document CHEMBL4513216, “Probing the Open Global Health Chemical Diversity Library for Multistage-Active Starting Points for Next-Generation Antimalarials” (ACS Infect Dis, 2020)
Among all 65,000 compounds or so, about 2,100 (3.2%) showed an effect of 50% or more. The median lay at about -52%. This excerpt belongs to a sample that is enriched for strong results.

System: Plasmodium falciparum
Test: Screen against P. falciparum Asexual Blood Stage (ABS), at 5uM
Assay type: functional, Dd2
Details: tested at 5 uM

Row | SMILES | INHIBITION [%]
1 | CCc1cnc(NC(=O)NC2CCN(C)CC2)s1 | -80.8
2 | Cc1ncsc1C(=O)NC1CCN(Cc2ccc(C(F)(F)F)cc2)CC1 | -104
3 | COCc1nc(N(C)C)ncc1C(=O)OC | -29.3
4 | COc1ccc(CN2CCCn3cnc(COC(C)C)c3C2)cc1 | -12.6
5 | FC1(F)CCN(c2ccccc2)CC12CCN(c1ncccn1)C2 (centres undefined) | -145
6 | Cc1ccc(N2CCCC(NCc3c(C)noc3C)C2)nn1 (centres undefined) | -2.57
7 | Cc1cnc(CNC2CCc3nc(C(C)C)nn3C2)cn1 (centres undefined) | -20.3
8 | OC(CNCCn1cccn1)c1ccc(Br)cc1 (centres undefined) | -6.84
9 | COc1cc(F)ccc1-c1cc(CO)ccn1 | -92
10 | O=C(C1CC1)N1CC2(CCNCC2)c2cc(F)ccc21 | 13.7
11 | CC(SCCC(=O)NC(N)=O)c1ccc(F)cc1F (centres undefined) | -47
12 | COCCN1CC[C@@H](O)[C@@H]1Cc1ccccc1 | -32.4
13 | O=C(CCN1CCOCC1)NC1CCCN(CC2CCCCC2)C1 (centres undefined) | -80.2
14 | COc1cc(OC)cc(N2CCC(NCc3cc[nH]n3)C2)c1 (centres undefined) | -39.5
15 | O=S1(=O)CCC(CNS(=O)(=O)N2CCc3ccccc3C2)C1 (centres undefined) | -114
16 | O=C(CC1CCCC1)N1C[C@@H]2CCN(c3cccnc3)C[C@@H]2C1 | -58.1
17 | Cc1ccc(NC2(C(=O)N3CCn4cncc4C3)CCCCC2)cc1C | 64.5
18 | CC(=O)N1CCN(c2nc(C(F)(F)F)nc3sc(C)c(C)c23)CC1 | -30.4
19 | CC(C)(C)c1n[nH]cc1CNCC1CCN(C2CC2)C1 (centres undefined) | 52.2
20 | CNC(=O)c1ccc(CN2CCN(C3=NCC(C)(C)S3)CC2)cc1 | -92
21 | Cc1cc(CN(C)Cc2ccccc2N2CCCCC2)n[nH]1 | 67.5
22 | CC(C)CC(C)NCc1cccnc1N1CCN(c2ccccn2)CC1 (centres undefined) | 56.6

Row | SMILES | INHIBITION [%]
23 | CN(CCc1ccccc1)C1CCCN(Cc2nccn2C)C1 (centres undefined) | 22.1
24 | Cc1n[nH]cc1CNCc1cccc(OCC(F)(F)F)c1 | 57.9
25 | CC(C)c1cc(NC(=O)CNC2CCc3ncnn3C2)on1 (centres undefined) | -54
26 | CN(C)c1ncc(I)c(C2CCCCN2S(C)(=O)=O)n1 (centres undefined) | -17.7
27 | O=C1NC(c2ccccc2)=N[C@@]12CC[C@@H]1CN(Cc3ccccc3)C[C@@H]12 | 42.6
28 | Cc1nn(C)c(N2CCOCC2)c1CNCc1ccc2c(c1)OCO2 | 64.5
29 | NC(=O)C1CCCN1Cc1cccc(NC(=O)c2cc(Cl)cc(Cl)c2)c1 (centres undefined) | -51
30 | COc1ccc2[nH]nc(CN3CCC(C(C)N4CCCC4)CC3)c2c1 (centres undefined) | 38.8
31 | CCCc1nc(N2CCCCCC2)c2c(n1)c(C)nn2CC | 22.2
32 | Cc1ccc(C(CNCc2cccnc2)N2CCOCC2)s1 (centres undefined) | -0.0343
33 | Cc1nc(CN2CCCC(c3cc(C(F)(F)F)[nH]n3)C2)cs1 (centres undefined) | -50.2
34 | O=C(NCC(=O)N1CCCc2ccccc21)c1c(O)cc(F)cc1F | -115
35 | Cc1nc(COCc2cnc3n2CCN(C)C3C)cs1 (centres undefined) | -63.4
36 | COCCOCC1(CNCc2ccc(OC)cc2)C[C@@H](O)[C@@H](O)C1 (some centres undefined) | -77.3
37 | O=C(c1ccc2[nH]ccc2c1)N1CCn2cc(CN3CCCC3)nc2C1 | -38.2
38 | Cc1ccc(CN(Cc2ccccn2)C2CC(C)(C)NC(C)(C)C2)s1 | 69.8
39 | CNc1nc(C2CCN(C(=O)CC3CCCC3)C2)nc2c1CN(C)CC2 (centres undefined) | -4.57
40 | Nc1ncc(-c2ccc(F)cc2)c(C2CCCNC2)n1 (centres undefined) | 50.3
41 | CC(C)(CNC1CCCN(Cc2ccccc2F)C1)CN1CCOCC1 (centres undefined) | 56.4
42 | O=C(Cn1nc(-c2ccc(F)cc2)oc1=O)NCc1ccncc1 | -63.3
43 | CO[C@H]1CCN(Cc2nccs2)C[C@@H]1Cc1ccccc1 | -25.6
44 | COc1ccc(S(=O)(=O)NC(=O)COc2ccc3c(c2)CCC3)cc1 | -119

Row | SMILES | INHIBITION [%]
45 | c1cc(CNCC2OCCc3cn(CC4CC4)nc32)cs1 (centres undefined) | 47
46 | Cc1nc(NCC2CC2)nc2c1COCC21CCN(S(=O)(=O)C2CC2)C1 (centres undefined) | 12.5
47 | Cc1nc(CN2CCCCC2CCc2ccc(O)cc2)no1 (centres undefined) | -168
48 | COc1ccc(-n2cnnc2SCC(=O)NC(C)C)cn1 | -44.5
49 | CCc1nc(CNCC2CCCN2c2cccnn2)cs1 (centres undefined) | 58.7
50 | COc1ccc2[nH]cc(-c3ccnc(N4CCC(C)CC4)n3)c2c1 | -172
51 | CNc1cccc(C2CCCN(Cc3ncc[nH]3)C2)n1 (centres undefined) | -20.8
52 | COCCN1CCCC1c1nccnc1Nc1nccs1 (centres undefined) | 1.36
53 | COc1ccc(CN(C)[C@@H]2CN(C(=O)c3cncs3)C[C@H]2O)cc1 | -40.5
54 | Cc1ccc(-c2noc(CN3CCC(N4CCNC4=O)CC3)n2)cc1 | -63.1
55 | O=C1CC(c2ccc(C(=O)O)cc2)c2c(sc3c2CCCC3)N1 (centres undefined) | -3.15
56 | C/C=C(\C)CN1C[C@H](c2cccc(OC)c2)[C@@H](N)C1 | 65.6
57 | Cc1cccc(N2CC[C@H]3CO[C@H](CN(C)Cc4ccco4)[C@H]3C2)n1 | 50.7
58 | Cn1cc(NS(=O)(=O)c2ccc3c(c2)CCCC3)ccc1=O | -133
59 | c1ccc(N2CCC(NCCc3ccc(-n4cccn4)cc3)CC2)nc1 | 39.6
60 | CSCCCN1CCCC(Cn2ccnc2)C1 (centres undefined) | -62
61 | Cc1nn(C)c(C)c1C(=O)NC(C)CC(=O)c1cccs1 (centres undefined) | -35.4
62 | N#Cc1cccc(CNCCC(=O)N2CCc3sccc3C2)c1 | 21.5
63 | COc1cc(C(C)NCc2cscn2)ccc1SC(F)F (centres undefined) | 52.5
64 | CCOC(=O)c1ccccc1NC(=O)CN(C)Cc1ccccc1Cl | 8.05
65 | COc1ccc2[nH]cc(-c3ccnc(NC4CCCC4)n3)c2c1 | 58.8
66 | CC(=O)c1cc(CN2C[C@@H](NS(=O)(=O)N(C)C)[C@H](C(C)C)C2)cs1 | 32.8

Row | SMILES | INHIBITION [%]
67 | CN1CCCC[C@@H]2[C@H]1[C@@H](c1ccccc1)CCN2S(=O)(=O)N1CCCC1 | 52
68 | Cc1ccc([C@]2(O)CC[C@H]3CN(Cc4ccc(Cl)cc4Cl)C[C@H]32)nc1 | 66.6
69 | CN(C)S(=O)(=O)N1CC[C@]2(O)CCN(CCc3cccc(F)c3)C[C@@H]2C1 | 53.4
70 | COc1c(C(=O)NCC(C)C)nnn1Cc1ccccc1 | -128
71 | COC(=O)CN1CCN(c2nc3c(s2)c(C)nn3C)C(C)C1=O (centres undefined) | -88
72 | Cc1ncc(CN(C)Cc2nc3cc(Cl)ccc3n2C)s1 | -54.3
73 | CC(Nc1cnn(C)c(=O)c1Cl)c1ccc(F)cc1 (centres undefined) | -75.2
74 | CS(=O)(=O)NC[C@H]1Cn2c(-c3ccccc3)cnc2CO1 | -21
75 | COc1cc(Oc2ccc(C(N)=O)cn2)ccc1CN1CCCC1 | -42.6
76 | CN(Cc1noc(C(C)(C)C)n1)C1CCCN(c2cccnn2)C1 (centres undefined) | -18.2
77 | COc1ccc(-c2cc(N)ccn2)c(OC)c1OC | -9.16
78 | CN(C)[C@@H]1C[C@@H](CO)N(C(=O)Nc2ccc(SC(F)(F)F)cc2)C1 | 7.77
79 | COc1cccc(CN2CCN(c3ccc4nncn4n3)C(C)C2)c1 (centres undefined) | -39.5
80 | OCCN1CCOC2(CCCN(c3cccc(F)c3)C2)C1 (centres undefined) | -22.5
81 | CCN1CCc2cc(-c3cncn3CC(=O)NC(C)(C)C)ccc21 | 66.2
82 | CN(C)C(=O)Cn1c2c(ccc1=O)CCN(Cc1cnn(C)c1)CC2 | -39.8
83 | Cc1cccc(N2CCOCC3(C2)CN(c2ccccc2)C(=O)CO3)n1 (centres undefined) | -58.1
84 | Cn1cc(CN2CCCC3(COCCN(Cc4c[nH]nn4)C3)C2)cn1 (centres undefined) | -58.4
85 | Cc1ccccc1N1CCN(c2nc(N(C)C)nc3c2CCNC3)CC1 | 39.1
86 | Cc1cc2n(n1)CC(CNC1CCN(CCc3ccccc3)CC1)CN2 (centres undefined) | 68.6
87 | COCCOc1ccc(CNc2nc3ccccc3nc2N)cn1 | -49.5
88 | CSc1ccc(C(CN)N2CCc3sccc3C2)cc1 (centres undefined) | 9.08

Row | SMILES | INHIBITION [%]
89 | CCOC(=O)c1nc(COc2ccc(CC(N)=O)cc2)no1 | -26
90 | O=C(O)c1nnn(-c2ccccc2)c1-c1ccncc1 | -32.3
91 | N#Cc1ccnc(NCc2cc3n(n2)CCCN(C(=O)C2CCC2)C3)c1 | -89.1
92 | NCC1Cc2cc(-c3cnccn3)cc(Cl)c2O1 (centres undefined) | -13.4
93 | O=C(O)[C@@H]1CN(C(=O)c2ccc3[nH]nnc3c2)C[C@H]1c1ccccc1 | -123
94 | CCc1ncc(CN2C[C@@H]3C[C@@H](O)CN3C[C@@H]2Cc2ccccc2)cn1 | -55
95 | CC1=N[C@@]2(CC[C@@H]3CN(Cc4cccc(Cl)c4)C[C@@H]32)C(=O)N1CC1CC1 | 67.2
96 | Cc1nc(CN2CC[C@@H]3[C@@H](CCC(=O)N3CCc3c[nH]cn3)C2)co1 | -58.8
97 | Cc1cc(NC(=O)N(C)CCN2CCN(c3ccccc3)CC2)on1 | -47.3
98 | O=C(N[C@@H]1CCCNC1)C1(Oc2ccc(Cl)cc2)CCNCC1 | -14.3
99 | CCc1c(C)sc2c1c(N)nc(=O)n2CCN(C)C | 17.4
100 | COc1ccc(-n2ncc3c2NC(=O)CSC3CC(C)C)cc1 (centres undefined) | -124
101 | Cc1nn(C)c(N(C)C)c1CNCc1ccc2c(c1)OCO2 | 35.3
102 | CC(C)CCN1Cc2c(C(=O)N3CCCC3)nn(C)c2C1 | -58.9
103 | CCNCCOc1ccc(-c2cc(N)nc3[nH]ccc23)cc1 | 51.3
104 | Cc1c(NC(=O)c2ncn[nH]2)cccc1C(=O)NC(C)(C)C | -21
105 | Fc1ccc(CN2CCCC2Cn2cncn2)c2ncccc12 (centres undefined) | 13.9
106 | CN(C)C(=O)CN1CCCC(c2cncc(-c3cccc(Cl)c3)n2)C1 (centres undefined) | 49.6
107 | Cc1cccc(-c2noc(CN3CCOC(Cn4cccn4)C3)n2)c1 (centres undefined) | 51.2
108 | Cn1cc(CN2CCCCC2c2ccc(-c3cccc(Cl)c3)nc2)cn1 (centres undefined) | 55.3
109 | Cn1cc(CN2CCCC(c3nccnc3-c3cccc(F)c3)C2)cn1 (centres undefined) | -45.2
